MITF TRPM1 inh = MITF TRPM1 promoter inhibition in SK-MEL-5 cells; inhibition, % at 12.5 µM; 330,000 compounds, 0.83% hits; SK-MEL-5 TRPM1 promoter luciferase, 24 h; AID 488899;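 active means mean inhibition across replicates of 60% or more, whatever share of single replicates reaches that level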
Shn3 inh set2 = inhibitors of Schnurri-3 3'UTR reporter in osteoblasts. Clone20 osteoblast Shn3 3'UTR firefly luciferase, 24 h. inhibition, % at 12.5 µM. 360,000 compounds, 0.52% hits. AID 588674;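 active means mean inhibition of at least 75% with every replicate also reaching 75%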;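 further: 0% = median of neutral control wells and 100% = pilot-screen positive control compound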
Peg3 promoter = inhibitors of Peg3 promoter; 360,000 compounds, 1.7% hits; HeLa PEG-Prom luciferase reporter, luminescence, overnight; inhibition, % at 20 µM; AID 588405;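 active means inhibition of at least 50% at 20 µM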
KKLEB cytotox = reduces viability of KKLEB cystic fibrosis airway cells | KKLEB CF airway cells viability, ATPlite luminescence, overnight; stronger effect = lower value; cells stimulated with P. aeruginosa culture filtrate | activity change (cytotoxicity), % at 5 µM | 360,000 compounds, 0.36% hits | AID 602141;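 active means corrected activity change at or below -50% at 5 µM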
CF NFkB inh = inhibitors of cystic fibrosis induced NF-kB; inhibition, % at 5 µM; AID 588850; 360,000 compounds, 0.86% hits; KKLEB NF-kB-GFP reporter, PAF-induced, GFP fluorescence overnight;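 active means at least 50% inhibition at 5 µM, scaled per plate between neutral and stimulator controls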;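 further: PAF is a Pseudomonas aeruginosa culture filtrate used as stimulus; plate controls were PAF-stimulated DMSO wells for no effect and unstimulated DMSO wells for full effect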
HIF-2a inh = inhibitors of HIF-2a; 786-0 RCC cells HIF-2a reporter, luciferase luminescence, overnight; inhibition, % at 18.8 µM; 360,000 compounds, 0.72% hits; AID 624352;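 active means inhibition of the luminescence signal of 40% or more relative to plate controls, in a single-dose primary screen at 18.75 µM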
Mdm2-MdmX confirm = Mdm2/MdmX (human) interaction inhibition, confirmed | 740 compounds, 99% hits | shares compounds with HIF-2a inh | inhibition, % at 8 µM | SaOS-2 split-luciferase Mdm2/MdmX complementation, luminescence;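 active means mean inhibition of the luminescence signal across two replicates at or above 26 percent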
Target sequence (O15151 whole entry, looked up): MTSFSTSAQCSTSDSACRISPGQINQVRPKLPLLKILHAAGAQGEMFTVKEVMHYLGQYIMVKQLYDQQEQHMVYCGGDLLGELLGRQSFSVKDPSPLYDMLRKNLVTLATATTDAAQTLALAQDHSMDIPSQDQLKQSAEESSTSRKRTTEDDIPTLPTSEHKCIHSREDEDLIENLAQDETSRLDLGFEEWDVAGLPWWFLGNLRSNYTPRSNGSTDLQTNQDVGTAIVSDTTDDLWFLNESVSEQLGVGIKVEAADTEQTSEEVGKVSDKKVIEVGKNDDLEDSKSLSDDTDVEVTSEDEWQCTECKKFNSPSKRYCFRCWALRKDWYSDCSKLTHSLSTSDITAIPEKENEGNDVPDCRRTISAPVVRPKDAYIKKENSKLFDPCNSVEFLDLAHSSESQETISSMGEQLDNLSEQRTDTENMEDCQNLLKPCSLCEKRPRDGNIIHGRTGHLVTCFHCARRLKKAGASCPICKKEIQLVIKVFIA
Target sequence (Q00987 whole entry, looked up): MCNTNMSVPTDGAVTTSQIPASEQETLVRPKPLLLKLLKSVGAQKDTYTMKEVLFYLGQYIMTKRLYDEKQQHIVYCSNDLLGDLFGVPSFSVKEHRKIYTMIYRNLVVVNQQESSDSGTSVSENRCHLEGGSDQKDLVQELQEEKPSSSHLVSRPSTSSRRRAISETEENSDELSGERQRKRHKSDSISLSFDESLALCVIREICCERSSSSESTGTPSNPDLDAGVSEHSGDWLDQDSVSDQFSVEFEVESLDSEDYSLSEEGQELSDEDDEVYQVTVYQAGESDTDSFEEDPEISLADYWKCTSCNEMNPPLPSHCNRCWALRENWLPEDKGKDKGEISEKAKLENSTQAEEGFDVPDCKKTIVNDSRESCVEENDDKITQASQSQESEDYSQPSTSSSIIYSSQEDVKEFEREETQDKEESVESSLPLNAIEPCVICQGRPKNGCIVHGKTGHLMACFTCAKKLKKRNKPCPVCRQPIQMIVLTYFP
HIF-2a conf = confirmation of HIF-2a inhibitors; inhibition, % at 18.8 µM; AID 651580; shares compounds with HIF-2a inh; 786-0 RCC cells, HIF-2a luciferase reporter luminescence, overnight; 1,800 compounds, 56% hits;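 active means mean inhibition across four replicates of at least 40 percent at the single tested concentration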
HIF-1a cs = HIF-1a inhibition counter-screen for HIF-2a hits; shares compounds with HIF-2a inh; MiaPaCa-2 HIF-1a luciferase reporter, desferoxamine, overnight; inhibition, % at 18.8 µM; 1,800 compounds, 72% hits;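 active means mean inhibition of the reporter signal across four replicates at the single tested dose of 50% or more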
The depositor's hits bear a star; x = not tested or not shown. This is a sample that favours compounds with a hit; in the whole collection about 2.7% have one here.

SMILES | MITF TRPM1 inh | Shn3 inh set2 | Peg3 promoter | KKLEB cytotox | CF NFkB inh | HIF-2a inh | HIF-2a conf | HIF-1a cs | others
COc1cc(/C=C/C(=O)c2ccc(C)cc2)ccc1OCC#N | 31 | 6 | 103* | -38 | 41 | 86* | 25 | 102*
Nc1ccc(-c2cc3ccccc3oc2=O)cc1 | 94* | 77 | 38 | -5 | 13 | 88* | 98* | 84*
C=CCN(C(=O)c1csnn1)C(C(=O)NCc1ccc(F)cc1)c1sccc1C (centres undefined) | -8 | -3 | 1 | 6 | 1 | 16 | x | x
O=C(c1c[nH]c(C(=O)C(Cl)(Cl)Cl)c1)c1ccc(F)cc1F | 7 | 6 | 38 | 8 | 2 | -5 | x | x
CCOC(=O)N1CCN(C2=C(NS(=O)(=O)c3ccccc3)C(=O)c3ccccc3C2=O)CC1 | 23 | 0 | -5 | -5 | 11 | -1 | x | x
O=C(NC1CCCCC1)c1n[nH]c2c1CCCCC2 | x | 48 | 56* | -33 | 4 | 44* | 75* | 74*
CCc1ccc(/C=C/c2c([N+](=O)[O-])c(=O)n(C)c(=O)n2C)cc1 | 9 | -5 | 25 | 7 | 19 | 46* | 36 | 32
COc1ccc(C(C(=O)NC2CCCC2)n2c(CSCCOc3ccccc3)nc3ccccc32)cc1 (centres undefined) | x | x | x | x | x | 43* | 74* | 63*
COC(=O)C1(C)CCc2c(ccc3ccccc23)C1=O (centres undefined) | x | -6 | -93 | -2 | -9 | -180 | x | x
O=[N+]([O-])c1cc(S(=O)(=O)N2CCCCCC2)ccc1F | 93* | 8 | 102* | -26 | 51* | 94* | 87* | 105*
CCc1ccc2oc(=O)cc(CN3CCOCC3)c2c1 | 1 | -24 | 11 | -22 | 12 | 46* | 5 | -12
COc1ccc(Cl)cc1NC(=O)CSc1nc(=O)n(CCN(C)C)c2c1CCCC2 | -2 | 6 | 1 | -33 | 36 | 19 | x | x
c1ccc(COc2ccccc2CNC2CCCC2)cc1 | -3 | 17 | -8 | 9 | -9 | 4 | x | x
CCN([C@H](CO)CC(C)C)S(=O)(=O)c1ccccc1 | 4 | -2 | -12 | -4 | 24 | -4 | x | x
CCC(C(=O)NCc1ccccc1)n1c(CSCCOc2ccccc2)nc2ccccc21 (centres undefined) | x | x | x | x | x | 64* | 74* | 77*
COc1cc(CNC2CCCC2)cc(Cl)c1OCc1ccc(F)cc1 | -2 | -10 | 5 | -6 | 3 | 17 | x | x
Cc1ccccc1OCc1nc2ccccc2c(=O)n1/N=C/c1cn[nH]c1-c1ccccc1 | -26 | -39 | 40 | -5 | 28 | -15 | x | x
COc1cc2c3nnc(-c4ccc(F)cc4)c-3cn(Cc3cccc(F)c3)c2cc1OC | 75* | -8 | 96* | -4 | -52 | 27 | x | x | Mdm2-MdmX confirm=103*
Cn1c2c(c(=O)n(C)c1=O)C(C(F)(F)F)(C(F)(F)F)N=C(c1ccc(Cl)cc1)N2 | 72* | 81* | 48 | -50 | 67* | 12 | x | x | Mdm2-MdmX confirm=97*
Cc1ccc(S(=O)(=O)CC(N)=O)cc1 | -5 | -13 | -4 | 2 | 11 | 5 | x | x
O=C(Nc1ccc(S(=O)(=O)Nc2cnc3ccccc3n2)cc1)c1ccccc1Br | -4 | 18 | 4 | 8 | -10 | 12 | x | x
CCOc1ccc(-n2c(C)c(C(=O)O)c3cc(OC)ccc32)cc1 | -12 | 1 | -4 | 2 | 36 | 3 | x | x
Cc1nonc1NC(=O)CSc1nc(C2CCCCC2)nc2ccccc12 | 0 | -7 | 27 | -19 | 36 | 45* | 30 | 68*
NC(=O)c1sc2nc3c(c(-c4cccnc4)c2c1N)CCC3 | -8 | -3 | -1 | 10 | 9 | -1 | x | x

Screening results from PubChem.
